NCF1 inh: inhibitors of human p47phox binding; P14598; p47phox/p22phox peptide binding, fluorescence polarization, 2 h; inhibition, % at 24.7 µM; actives 0.53% (n = 220,000); AID 1274
14-3-3 Bad PPI: disrupts binding of bovine 14-3-3 zeta to phospho-Bad peptide; P63103; TR-FRET 14-3-3zeta/Dy647-pBad peptide displacement, 1 h; inhibition, % at 21.7 µM; actives 0.71% (n = 220,000); AID 781;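 active means inhibition above about 70%, limit read from the data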
Target sequence (P63103 whole entry, looked up): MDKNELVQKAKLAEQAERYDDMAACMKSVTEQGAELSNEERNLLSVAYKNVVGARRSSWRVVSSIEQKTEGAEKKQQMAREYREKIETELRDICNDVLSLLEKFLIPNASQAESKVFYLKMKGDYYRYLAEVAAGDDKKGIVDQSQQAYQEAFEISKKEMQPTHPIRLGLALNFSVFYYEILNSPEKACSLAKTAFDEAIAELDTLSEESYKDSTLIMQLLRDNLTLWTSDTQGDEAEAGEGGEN
Bim-Mcl-1: human Bim-Mcl-1 interaction inhibition. AID 1009. Bead-based flow cytometry, Bim peptide-Mcl-1 binding. Q07820. actives 0.1% (n = 190,000). inhibition, % at 10 µM; in the data active means inhibition above about 40%
Target sequence (Q07820 whole entry, looked up): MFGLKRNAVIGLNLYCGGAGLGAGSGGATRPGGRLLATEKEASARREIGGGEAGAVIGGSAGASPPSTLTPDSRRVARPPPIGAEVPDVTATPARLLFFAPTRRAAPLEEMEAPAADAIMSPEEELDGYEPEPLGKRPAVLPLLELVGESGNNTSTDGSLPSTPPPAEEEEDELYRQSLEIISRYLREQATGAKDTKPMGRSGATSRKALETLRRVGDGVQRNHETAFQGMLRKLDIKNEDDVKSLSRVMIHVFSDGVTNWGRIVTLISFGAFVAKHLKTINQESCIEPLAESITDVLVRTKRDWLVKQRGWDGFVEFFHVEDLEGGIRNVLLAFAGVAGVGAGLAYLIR
eIF4E-4G inh: inhibitors of eIF4E and eIF4G interaction in translation initiation; P63073+Q04637; TR-FRET eIF4E-eIF4GI(517-606) binding, 2 h; inhibition, % at 21.7 µM; actives 0.37% (n = 220,000); AID 782
Mcl1 Bid PPI: Mcl-1/Bid interaction inhibition; TR-FRET Mcl-1/Bid-Dy647 peptide binding, 1536-well; inhibition, % at 21.7 µM; actives 0.97% (n = 220,000); AID 1021;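 active means compounds that cut the binding signal by more than half at the single screening dose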;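 further: His-tagged Mcl-1 with europium anti-His antibody binding Bid BH3 peptide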
Mcl1 Noxa PPI: disrupts binding of human Mcl-1 to Noxa peptide. TR-FRET Mcl-1/Noxa peptide binding, 2 h. Q07820. actives 1.5% (n = 220,000). inhibition, % at 21.7 µM. AID 1022;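 active means compounds that cut the protein-peptide binding signal by more than 50% relative to plate controls in a single-dose test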;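 further: His-tagged Mcl-1 with rhodamine Noxa BH3 peptide and terbium anti-His antibody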
Each line names hits and unclear results; the compound was inactive in the other large screens; [ ] = dose if it differs, or a comment. Compounds with a hit are over-represented: about 3.4% of the library has one in this group of screens.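 How the source made its calls, unless noted: active means inhibition above about 30% (limit read from the data); inactive means the rest.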

CCOc1ccc2nc(SCC(=O)N3c4ccccc4Sc4ccccc43)c(C#N)cc2c1	Bim-Mcl-1 42
CCN1CCN(C(=S)NCCc2ccccc2)CC1	14-3-3 Bad PPI 85
COc1cccc(CCc2nnc(CCC(=O)NC(C)c3c(C)nn(C)c3C)o2)c1 (stereo not given)	none
O=C(Nc1ccc(-c2nc3cc(NC(=O)c4cccs4)ccc3o2)cc1)c1cccs1	14-3-3 Bad PPI 73.8[fluorescence artefact?]
O=C(CN1CCC(NC(=O)c2ccc(F)cc2)CC1)NCc1ccccc1F	NCF1 inh 49.8
O=C(CSc1nnc2ccccn12)NNC(=O)c1ccc(F)cc1	none
Cn1ncc(Br)c1N1C(=O)CCC1=O	none (no result: Bim-Mcl-1)
Cc1n[nH]c(C)c1S(=O)(=O)N1CCN(c2ccccn2)CC1	Mcl1 Bid PPI 70
CCOC(=O)c1c(NC(=O)c2cc(-c3ccc(Cl)s3)nc3ccccc23)sc(C(N)=O)c1C	14-3-3 Bad PPI 72[fluorescence artefact?], Mcl1 Bid PPI 61
COCCNC(=O)CSc1nc2ccc(N3CCOCC3)cc2c(=O)n1CCc1ccccc1	none
O=C(C1CCCN(Cc2cccc(F)c2)C1)N1CCCCC1 (stereo not given)	14-3-3 Bad PPI 86
COc1ccc(NC(=O)NCCCN2CCC(Cc3ccccc3)CC2)cc1	Mcl1 Noxa PPI 51.7 (no result: Bim-Mcl-1)
C=CCOc1ccc(/C=C2\SC(=S)N(C(C(=O)O)c3ccccc3)C2=O)cc1 (stereo not given)	Mcl1 Noxa PPI 71.5 (no result: Bim-Mcl-1)
COc1ccccc1-c1noc(-c2ccccc2C(=O)NCc2ccco2)n1	none
COc1ccc2[nH]c3c4c(ccc3c2c1)C(=O)C=CC4=O	NCF1 inh 31, Mcl1 Bid PPI 82, Mcl1 Noxa PPI 98 (no result: Bim-Mcl-1)
COc1ccc2c(N)c(C(=O)NN)[nH]c2c1	Mcl1 Noxa PPI 64 (no result: Bim-Mcl-1)
CCCCN(CC)CCCNC(=O)c1cn(CC)c2ccc(S(=O)(=O)N3CCc4ccccc4C3)cc2c1=O	none
CCCCN(CC)S(=O)(=O)c1ccc(C(=O)N(CCCN(C)C)c2nc3cc(C)cc(C)c3s2)cc1	NCF1 inh 36
CCOc1cc(N2CCOCC2)c(OCC)cc1NC(=O)COc1ncnc2ccccc12	none
CCN(c1ccc(NC(=O)COC(=O)c2ccc(C)c(S(=O)(=O)N3CCOCC3)c2)cc1)C(C)C	Mcl1 Noxa PPI 74
COc1cccc(C(Nc2ccccn2)c2oc(CO)cc(=O)c2O)c1 (stereo not given)	Mcl1 Noxa PPI 74
Cn1c(N)c(C(=O)COC(=O)C2=NNC(=O)CC2)c(=O)n(C)c1=O	none (no result: Bim-Mcl-1)
CCOC(=O)N1CCN(C(=O)c2ccc3c(=O)n(-c4ccc(OC)cc4OC)c(=S)[nH]c3c2)CC1	none
COc1cccc(-c2cc(C(=O)Nc3cnn(Cc4ccccc4C)c3)no2)c1	NCF1 inh 70
Cn1c(=O)c2c(nc(NN=C3CCCC3)n2C)n(C)c1=O	none (no result: Bim-Mcl-1)
COc1ccccc1OCCC(=O)OCC(=O)Nc1ccc(Br)cc1F	none
Cc1nc2c(N=Nc3ccccc3F)c(N)nn2c(N)c1C#N	none
COC(=O)c1[nH]c2cc(OC)ccc2c1N=CN(C)C	none (no result: Bim-Mcl-1)
NC(N)=N/N=C/c1ccc(OCc2ccc(Cl)cc2)cc1	NCF1 inh 54, 14-3-3 Bad PPI 87[fluorescence artefact?]
CC(=O)C1=C(C)NC(SCC(=O)c2ccc(F)cc2)=C(C#N)C1CC(C)C (stereo not given)	Mcl1 Noxa PPI 52
COc1ccc(-c2[nH]ncc2C=O)cc1OC	none
COc1ccc(C(=O)N2CCOC2CNC(=O)C(=O)NCc2ccc(Cl)cc2)cc1 (stereo not given)	none
O=C(Nc1ccccc1N1CCOCC1)c1cccs1	Bim-Mcl-1 82
O=C(COc1ccc2ccccc2c1Br)NC(=S)Nc1cccc(CO)c1	Mcl1 Bid PPI 52
O=C(Nc1ccc(F)c(Cl)c1)NC1CC1	none
Cc1ccc(S(=O)(=O)N(C(=O)c2ccncc2)c2ccc(OC(=O)c3ccncc3)c3ccccc23)c(C)c1	none
Nc1nnc(CC(=O)N/N=C/c2ccc(-c3ccccc3Cl)o2)s1	none
OCCCCCNc1ncnc2ccccc12	none
CS(=O)(=O)c1nsc2nc(=O)c(/C=C3\C=Nc4ccccc43)c(N)n12	none
COC(=O)c1cc(C(=O)c2ccc(Cl)cc2)n2c(=O)/c(=C\N(C)C)sc12	none
CCN1CCN(CC(=O)c2c[nH]c3ccc(C)cc23)CC1	Bim-Mcl-1 59
Cc1ccc(NC(=O)CN2C(=O)N/C(=C/c3cccn3-c3ccc(C(=O)O)cc3)C2=O)cc1	eIF4E-4G inh 34, Mcl1 Noxa PPI 102
O=S(=O)(c1ccc(Br)s1)N1CCN(c2ccccn2)CC1	14-3-3 Bad PPI 85
COc1cccc(/C=N/NC(=O)CNC(=O)COc2ccccc2)c1O	NCF1 inh 82 (no result: Bim-Mcl-1)
O=C(Nc1ccc(Cl)c(S(=O)(=O)N2CCOCC2)c1)c1cc(-c2ccccn2)nc2ccccc12	none
Nc1ccc(N2CCCCCC2)cc1	14-3-3 Bad PPI 80[fluorescence artefact?], Mcl1 Noxa PPI 65
Nc1nnc(CC(=O)N/N=C/c2ccc(-c3ccc(Cl)cc3Cl)o2)s1	Mcl1 Noxa PPI 51 (no result: Bim-Mcl-1)
Cc1ccc(-n2cc(C(=O)c3ccc(N4CCN(C)CC4)cc3)nn2)cc1Cl	none
COc1ccc(C(=O)Nc2ccc3oc(Cc4ccc(Cl)cc4)nc3c2)cc1OC	eIF4E-4G inh 53
N#C/C=C1/NC(=O)c2ccccc2S1	Mcl1 Bid PPI 65
O=C(O)COc1ccc(S(=O)(=O)c2ccc(OCC(=O)O)cc2)cc1	NCF1 inh 35
Fc1cccc(NC(=S)NNc2c3ccccc3nc3ccccc23)c1	Mcl1 Noxa PPI 80
Cc1ccc(NC(=O)c2cc(-c3ccco3)nc3ccccc23)cc1S(=O)(=O)N1CCOCC1	Mcl1 Noxa PPI 66.3
CCOC(=O)c1sc(/N=C/N(C)C)nc1C	none
CC(C)CCNC(=O)c1ccc(-c2ccccc2)cc1	none
O=C(N=Nc1c(O)[nH]c2ccccc12)c1cccs1	none
CCCc1nc(SCC(=O)NNC(=O)c2ccc(OC)cc2)c2ccccc2n1	14-3-3 Bad PPI 98
Cc1ccc(NCC(=O)N/N=C\c2ccc[nH]2)cc1	none (no result: Bim-Mcl-1)
Cc1cccc2[nH]c(CN(C)Cc3nc(CC4CC4)no3)nc12	none
Cc1sc2ncnc(NCCN3CCOCC3)c2c1C	Mcl1 Bid PPI 54.7
CCOC(=O)c1c(N)sc2c(O)c(Br)ccc12	eIF4E-4G inh 39.1[fluorescence artefact?]
COc1ccc(CNC(=O)c2cc3c(=O)n4ccccc4nc3n(Cc3cccnc3)c2=N)cc1	Mcl1 Noxa PPI 59

Screening results (PubChem)
